High-throughput results: PubChem BioAssay, Broad Institute
aSyn UTR act: Activators via SNCA 5'UTR binding, MLPCN; alpha-synuclein 5'UTR reporter, activators screen; activity score, % (tested at 7.5 µM), hits read low; actives 7.1% (n = 300,000); AID 1814; in the data active = activity score below about -60%
* = called active by the depositor. These entries were drawn from the full list.

SMILES	aSyn UTR act
O=C1C(Nc2ccccc2)=C(NS(=O)(=O)c2ccccc2)C(=O)c2ccccc21	-75*
S=C(NNc1ccc2ccccc2c1)NC1CCCCC1	-217*
Cc1ccc(NC(=O)c2cccc(OC(F)F)c2)c(OC(F)F)c1	-71*
Cc1onc(-c2ccccc2)c1C(=O)NC(=S)NNC(=O)c1ccccc1O	63
CCOc1ccc(C(=O)Nc2ccc(N3CCN(C)CC3)cc2)cc1Br	-75*
CS(=O)(=O)c1ccccc1COC(=O)Nc1ccc(Cl)cc1	-70*
O=c1cc(/C=C/c2ccccc2)oc2ccccc12	-205*
Cc1csc2nc(CCNS(=O)(=O)c3cccs3)cn12	-141*
COc1ccc2oc(=O)c(C(=O)Nc3cccc(C)c3)cc2c1	-128*
O=C(Nc1ccc(-c2nc3cccnc3s2)cc1)c1ccc(Br)o1	-159*
CN1CCN(c2ccc(NC(=O)c3ccccc3Br)cc2)CC1	-120*
C=CCOC(=O)/C(=C\c1ccccc1)NC(=O)c1ccc(C)cc1	-175*
COCc1cc(C)nc(SCC(=O)Nc2ccc3c(c2)OCCO3)c1C#N	-86*
O=C(Nc1nnc(Cc2ccccc2)s1)Nc1ccccc1F	-103*
COc1ccccc1N1CCN(Cc2cc(Br)c(O)c3ncccc23)CC1	77
Cc1cc(NC(=O)/C=C/c2ccccc2Cl)n(-c2nc3ccccc3[nH]2)n1	-111*
Clc1ccccc1/C=C/c1nc(-c2cccnc2)no1	-195*
Cc1csc2nc(CNC(=O)c3ccco3)cn12	-68*
Cc1cccc(-n2ncc3c(NC4CCCCC4)ncnc32)c1	-90*
S=C(Nc1ccc2cn[nH]c2c1)Nc1ccccc1Cl	-166*
COc1ccc2cc(C(=O)C3CCCN(C(=O)CCc4ccccn4)C3)ccc2c1 (stereo not drawn)	-93*
O=C(Nc1ccc(F)cc1)c1ccc2snnc2c1	-92*
Cc1ccc2nc(-c3ccc(NC(=O)CN(c4ccccc4C)S(C)(=O)=O)cc3)sc2c1	-164*
O=C(NCC1CCCO1)c1ccc(COc2ccccc2)cc1 (stereo not drawn)	-78*
O=C(NCC1CCCO1)c1ccccc1-c1nc(-c2ccc(Cl)cc2)no1 (stereo not drawn)	-74*
SMILES	aSyn UTR act
CC(C)c1ccc2oc(-c3cc(N)ccc3O)nc2c1	-95*
CSc1ccc(C2c3[nH]c4ccccc4c3CCN2C(=O)c2cc(C)n(C)n2)cc1 (stereo not drawn)	-287*
O=C(/C=C/c1ccc2c(c1)OCO2)Nc1ccc(Cl)cn1	-110*
CCOC(=O)C1(Cc2cccc(OC)c2)CCCN(C(=O)c2cc(C)on2)C1 (stereo not drawn)	-110*
Nc1c(C(=O)N/N=C/c2ccccc2)cnn1-c1ccccc1	-108*
Cc1ccnc(NC(=S)NC(=O)c2cccs2)c1	-270*
O=C(Nc1ccc(CN2CCOCC2)cc1)c1ccc2ccccc2c1	-182*
COc1cccc2cc(-c3cn4ccc(C)cc4n3)c(=O)oc12	-88*
COc1cccc2oc3ccc(C#Cc4ccccn4)cc3c(=O)c12	-71*
O=c1cc2oc3cc(O)c(O)cc3c(-c3ccccc3[N+](=O)[O-])c-2cc1O	71
Cc1c(C(=O)N/N=C/C(C)C)[nH]c2c([N+](=O)[O-])cccc12	68
CN1CCc2c(sc(NC(=O)C3COc4ccccc4O3)c2C(N)=O)C1 (stereo not drawn)	-117*
CC[n+]1c(/C=C/N(C)c2ccccc2)n(-c2ccccc2)c2ccc(-c3nc4ccccc4s3)cc21	120
Cc1cc(/C([O-])=C(/C(=S)Nc2ccc(F)cc2)[n+]2ccccc2)c(C)n1-c1ccc(F)cc1	-121*
CCOc1ccccc1NC(=O)c1cccc(NC(=O)c2ccco2)c1	-185*
CN(C)/C=C(\C#N)C(=O)N/N=C/c1ccc(Cl)cc1	-66*
CCCCCOC(=O)NCC(O)c1ccccc1 (stereo not drawn)	-128*
Clc1cc2nc(-c3cccnc3Cl)[nH]c2cc1Cl	-229*
N#C/C(=C/c1ccc(N2CCCCCC2)o1)c1cccc(F)c1	-286*
COCCn1c(C)cc(C2=NNC(=NC3CC3)SC2)c1C	112
CC(C)c1ccc(/C=N/N2CCCCC2)cc1	-143*
O=C(c1cccc(COc2ccc(Cl)cc2Cl)c1)N1CCN(c2ccccn2)CC1	-164*
Cc1ccc2nc(-c3sc4nc(C)cc(C)c4c3N)[nH]c2c1	-63*
CC(C)(C)C(=O)NC(=S)Nc1sc2c(c1C#N)CCCCC2	-106*
COC(=O)CCCNC(=O)CCc1nnc(-c2ccc(-c3ccccc3)cc2)o1	77
SMILES	aSyn UTR act
Cn1cc(/C=C(\C#N)C(=O)Nc2ccccc2O)c2ccccc21	-118*
N/C(=N\OC(=O)c1ccco1)c1cccc([N+](=O)[O-])c1	-210*
O=C(N/N=C\c1ccc(F)cc1)c1ccc(F)cc1	-132*
COc1ccc(Oc2nccc(-c3ccc(F)cc3)c2C#N)cc1	-82*
O=C(Nc1ccc(CN2CCOCC2)cc1)c1ccc(Br)o1	-104*
N/C(=N\OC(=O)CC1CCCCC1)c1ccccn1	-90*
COc1ccc(C(=O)NCCC2=CCCCC2)cc1	57
CCOC(=O)c1cc(-c2ccccc2)nn1Cc1cc(CC)no1	-100*
Nc1nc(CSC(=S)N2CCOCC2)nc(Nc2ccccc2)n1	-131*
CSc1nc(-c2ccc(Cl)cc2)nn1S(=O)(=O)c1ccccc1	-74*
O=C(Nc1ccc(F)cc1Cl)c1ccc2c(=O)n3c(nc2c1)CCCCC3	-144*
O=C(/C=C/Nc1ccccc1O)c1ccco1	-87*
O=C(c1ccc2oc(CCc3ccccc3)nc2c1)N1CCC(O)CC1	-73*
c1ccc(-c2nc(-c3ccc(-c4ccon4)s3)no2)cc1	-104*
COc1ccc(/C(N)=N/OC(=O)c2cccc([N+](=O)[O-])c2C)cc1	-113*
Cc1cc(C(=O)COC(=O)C2=COCCO2)c(C)n1-c1cccc(F)c1	-156*
O=C(Nc1ccc(C(F)(F)F)cc1)c1ccc2nc[nH]c2c1	-78*
Cc1ccc2oc(C(=O)NCC(c3ccco3)N(C)C)c(C)c2c1 (stereo not drawn)	-73*
CCOC(=O)c1nn(-c2ccc3ccccc3c2)cc1O	-134*
O=C(Nc1ccc(F)cc1)C1COc2ccccc2O1 (stereo not drawn)	-72*
CCCN1C(=O)c2cccc3c(N4CCCCC4)ccc(c23)C1=O	-83*
Cn1c(N/N=C/c2c[nH]c3ccccc23)nc2ccccc21	-126*
C/C(=N\Nc1ccc([N+](=O)[O-])cc1)c1ccc(O)cc1	-217*
S=C(NCc1ccccn1)Nc1ccccc1	-86*
COc1ccc(NC(=O)c2cc3ccccc3[nH]2)cc1	-228*
SMILES	aSyn UTR act
O=C(NCC1CCCO1)c1sc2ccccc2c1Cl (stereo not drawn)	-106*
COc1ccc2cc(-c3ccn[nH]3)ccc2c1	-124*
CCN(CC)c1ccc(/C=N/Nc2ccccc2)c(O)c1	-62*
O=C(CN1CCOCC1)Nc1ccc(C2CCCCC2)cc1	-75*
Cc1ccc(N2C(=O)c3ccccc3NC2(C(=O)O)c2ccccc2)cc1Cl (stereo not drawn)	-68*
O=C(/C=C/c1ccc(F)cc1)N1CCCc2ccccc21	-65*
C/C(=N\Nc1ccccc1)c1cccc(N)c1	-92*
O=C(NCc1ccco1)c1sc2cc(Cl)ccc2c1Cl	-66*
COc1cccc(-c2cc(C(=O)N3C(C)CCCC3C)no2)c1 (stereo not drawn)	-147*
C/C(=N/N=C/c1ccccc1O)c1ccccc1O	-240*
COc1cc(CNC(=O)C2CC2)ccc1OCc1ccccc1	-97*
Cc1ccc2c(c1)N=C(c1ccccc1)CC(C(Cl)Cl)=N2	-74*
